Assay results from the OligoGym collection.

What follows are sequences tested against FAM181B (assay: pooled miR-30 sensor sort-seq; sequence = guide strand). Details: shRNA.
Further: reference of the scale not given here.

Sequence | sensor-assay potency score (higher = more potent)
TTCACCTTCCGCTTCGACTTGC | 0.326
TTGATGTTGCTGGACGCCGAGT | -1.34
TTGTGATTAAACAATCCCCAAC | -1.56
TTGGTTTCTTGACTCCTCTGGT | 0.637
TACACTAAATACACTGACCTTC | -0.096
TTCTTGACTCCTCTGGTCCAGT | -0.871
TTGTTTTAACACTTGAGGTTGT | 0.449
TCATCGTCCTCGAAACAGCAGC | -1.07
TTTTGTTTTAACACTTGAGGTT | 0.0361
TAAATACACTGACCTTCGCTGA | -0.839
TGAAGCTGAGTAGATCGCGGGT | -0.406
TTTGTTTTAACACTTGAGGTTG | -0.289

The sequences below were run against FAM194A in the same assay as above. Details: shRNA.

Sequence | sensor-assay potency score (higher = more potent)
TTATTGTCTTCATTATATCTTG | -0.455
TACAATGTCATCAATTATCTGT | 0.418
TTTATCAGACAAATCTTGGAGC | -0.442
TTAGTTTCGACTCTTCTGGATT | -1.18
TTATATCTTGCTTTATACCAGA | -0.69
TTTTCTTTTGCCTTGAGTCTGT | 0.354
